Inconclusive results are not listed. Calls of active or inactive are those of the source. Unless noted, the call rests on the fitted dose curve; in most records, active means well fitted curve in the direction sought with a large enough effect; inconclusive means small, poorly fitted or top-dose-only effect, or another doubt; inactive means no such curve, though single readings can be large; an effect the other way counts as inactive or inconclusive.
Key:
[1] = molecular target: Guanine nucleotide-binding protein G(i) subunit alpha-1 (Homo sapiens) (UniProt P63096); experiment: qHTS Assay for Inhibitors of RGS12 GoLoco Motif Activity (Green Fluorophore) (AID 879); settings: Galphai1/FITC-RGS12 GoLoco peptide, fluorescence polarization; series mostly up to 57.1 µM;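 further: 0% = labeled peptide with Gαi1 and full inhibition = labeled peptide alone without protein; negative values mean loss of peptide binding seen as reduced polarization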
Method in brief: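 A drop in FITC polarization marked displacement of the FITC-tagged RGS12 GoLoco peptide (10 nM) from Gαi1 (50 nM). Compounds were incubated 10 min at room temperature in Tris pH 7.5 buffer containing 150 mM NaCl, 0.1 mM GDP and 0.05% NP40; unlabeled peptide titration served as control.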

[2] = molecular target: Muscarinic acetylcholine receptor M1 (Rattus norvegicus) (UniProt P08482); experiment: qHTS Assay for Antagonists of Acetylcholine Muscarinic M1 Receptor: Measurement of IP-One Response (AID 944); settings: CHO-M1 cells, IP-One HTRF, antagonist mode; series mostly up to 46.1 µM; further: nearly all actives have a fitted effect of over 75% in size
Method in brief: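 Antagonist mode with rat M1 receptor transfected into CHO cells. Compound is added first for 10 min, carbachol at its EC80 follows for 30 min, and lysis reagents then allow TR-FRET detection of accumulated IP1.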

[3] = molecular target: Pyruvate kinase (Leishmania mexicana) (UniProt Q27686); experiment: qHTS Validation Assay for Inhibitors of Leishmania Mexicana Pyruvate Kinase (AID 945);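 further: 0% = DMSO only neutral control wells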; settings: purified L. mexicana pyruvate kinase, enzyme activity, E451W mutant enzyme; series mostly up to 57.5 µM
Method in brief: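 Eight-point qHTS titrations in triplicate, data normalized to DMSO neutral control. Reaction: 0.2 nM LmPYK E451W mutant, 0.5 mM PEP, 0.1 mM ADP, 7 mM MgCl2, pH 7.2, one hour at room temperature; luminescent ATP detection.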

[4] = molecular target: Pyruvate kinase PKM (Homo sapiens) (UniProt P14618); experiment: qHTS Assay for Activators of Human Muscle Pyruvate Kinase (AID 954; active means well fitted curve in the direction sought with a large enough effect, not every such curve was filed as active;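 further: 0% = uninhibited enzyme and -100% = no enzyme or full thiadiazolimine inhibition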); settings: purified human muscle pyruvate kinase, luciferase-coupled luminescence, 1 h; series mostly up to 57.5 µM
Method in brief: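 ATP production by PKM2 detected via luciferase luminescence after 1 h room-temperature reaction (0.1 nM enzyme, PEP at Km 0.5 mM, ADP 0.1 mM, pH 7.2 imidazole buffer). Inhibition scaled to no-enzyme control; activation referenced to 0.3 nM enzyme wells.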

[5] = molecular target: Alpha-galactosidase A (Homo sapiens) (UniProt P06280); experiment: Counterscreen for Glucocerebrosidase Inhibitors: qHTS Assay for Human alpha-Galactosidase at pH 4.5 (AID 992); settings: purified enzyme, fluorogenic substrate; series mostly up to 76.9 µM; further: 0% is about no effect
Method in brief: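 Fluorogenic 1536-well qHTS at pH 4.5 (citrate, Tween-20): 2 nM enzyme, 80 uM 4-MU-alpha-galactoside, 20 min room temperature, NaOH/glycine stop. Titration 0.7 nM to 77 uM, data normalized to no-enzyme and full-activity controls, Hill-fitted AC50.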

[6] = molecular target: Rap guanine nucleotide exchange factor 3 (Homo sapiens) (UniProt O95398); experiment: Counterscreen qHTS for antagonist of cAMP-regulated guanine nucleotide exchange factor 3 (EPAC1) (AID 1645888); settings: Rap1B-BODIPY-GDP nucleotide exchange, fluorescence; series mostly up to 154 µM;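 further: fluorescence loss as bound BODIPY-GDP is released from Rap1B; % of control where 0% means no effect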
Method in brief: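 Measured: fluorescence of BODIPY-GDP bound to Rap1B, which falls as exchange proceeds. Conditions include 50 uM competing GDP, 5 and 30 min reads, and a later cAMP challenge for antagonist detection.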

[7] = molecular target: Cytochrome P450 2D6 (Homo sapiens) (UniProt P10635); experiment: Cytochrome P450 family 2 subfamily D member 6 (CYP2D6) small molecule antagonists: luciferase biochemical (cell-free) qHTS assay (AID 1645840; active means well fitted curve in the direction sought with a large enough effect in the repeat runs; an effect the other way counts as inactive or inconclusive; further: on the % scale 0 is the no-effect control and ±100 the full control effect; nearly all actives have a fitted effect of over 55% in size); settings: P450-Glo CYP2D6 enzyme, luciferin luminescence, 1 h; series mostly up to 57.4 µM
Method in brief: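 P450-Glo CYP2D6 system: proluciferin substrate converted by enzyme to luciferin, read by luminescence proportional to activity. Enzyme-substrate mix with compound 10 min at room temperature, then NADPH regeneration 1 h before detection reagent.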

[8] = molecular target: Endonuclease 4 (Escherichia coli (strain K12)) (UniProt P0A6C1); experiment: Counterscreen for APE1 Inhibitors: qHTS Validation Assay for Inhibitors of Endonuclease IV (AID 1708); further: on the % scale 0 is the no-effect control and ±100 the full control effect; settings: E. coli endonuclease IV, DNA cleavage fluorescence; series mostly up to 57.1 µM
Method in brief: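 Enzyme (2 nM) + compound, 15 min RT; add 50 nM TAMRA/BHQ-2 THF-site dsDNA; kinetic read ex525/em598, 3 reads/60 s; activity = read 3 − read 1. Buffer Tris pH 7.5, 50 mM NaCl, 2 mM MgCl2, DTT, Tween-20.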

[9] = qHTS for differential inhibitors of proliferation of Plasmodium falciparum line 7G8 (AID 1815); settings: Plasmodium falciparum 7G8 proliferation inhibition; series mostly up to 28.7 µM;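 further: parasite growth measured after three days of incubation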; further: potency means the concentration at half of the fitted maximal effect;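 on activity change, negative = inhibition: plate controls were vehicle wells for no effect and reference inhibitor wells for full effect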
[10] = qHTS for differential inhibitors of proliferation of Plasmodium falciparum line GB4 (AID 1816); settings: Potency: Plasmodium falciparum GB4 proliferation inhibition; series mostly up to 28.7 µM;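 further: parasite growth measured after 72 h incubation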; further: potency means the concentration at half of the fitted maximal effect;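 on activity change, negative = inhibition: 0% = vehicle DMSO and -100% = reference inhibitor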
[11] = qHTS for differential inhibitors of proliferation of Plasmodium falciparum line D10 (AID 1877); settings: series mostly up to 28.7 µM;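 further: parasites grown with compound for 72 h before DNA staining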; further: potency means the concentration at half of the fitted maximal effect;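 on activity change, negative = inhibition: plate controls were vehicle wells for no effect and reference inhibitor wells for full effect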
[12] = molecular target: RecQ-like DNA helicase BLM (Homo sapiens) (UniProt P54132); experiment: qHTS Validation Assay for Inhibitors of Bloom's syndrome helicase (BLM) (AID 2364); settings: BLM helicase DNA unwinding, fluorescence, in vitro; series mostly up to 57.1 µM;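 further: plate controls were DMSO vehicle for no effect and enzyme-free control for full effect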
Method in brief: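 BLM 50 nM in 25 mM Tris-HCl pH 8.0, 5 mM NaCl, 2 mM MgCl2, 1 mM DTT, 0.01% Tween-20, 2.5 ug/ml poly(dI-dC); 15 min cpd preinc, RT. Start: 200 nM forked DNA + 2 mM ATP (final). TAMRA read, 2 reads 2 h apart.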

[13] = Validation screen for small molecules that induce DNA re-replication in MCF 10A normal breast cells (AID 463097); settings: MCF 10A cells, DNA re-replication phenotype imaging; series mostly up to 46.1 µM; further: 0% is about no effect; nearly all actives have a fitted effect of over 60% in size
Method in brief: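 Following 48 hr compound incubation (37 C, 5% CO2), MCF 10A cells receive Hoechst for 40 min at 37 C. Nuclei are then scanned (excitation 405 nm, emission 500-530 nm) for total fluorescence intensity.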

[14] = Quantitative high throughput screen for delayed death inhibitors of the malarial parasite plastid, 96 hour incubation (AID 488745); settings: Plasmodium falciparum growth; series mostly up to 28.7 µM; further: nearly all actives have a fitted effect of over 70% in size; further: potency means the concentration at half of the fitted maximal effect;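 on activity change, negative = inhibition: luciferase-expressing P. falciparum in erythrocytes at 2% hematocrit and 0.1% parasitemia; on the % scale 0 is the no-effect control and ±100 the full control effect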
Method in brief: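 Readout is firefly luciferase luminescence from an integrated reporter in P. falciparum; lower signal marks inhibited growth. Cultures at 2% hematocrit and 0.1% parasitemia were treated with compound across two generations (96 h, 37 C, 5% CO2).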

[15] = molecular target: Thyrotropin receptor (Homo sapiens) (UniProt P16473); experiment: qHTS Assay for Antagonists of the Thyroid Stimulating Hormone Receptor (AID 488980); settings: TSHR-expressing cells, cAMP antagonist read-out; series mostly up to 57.5 µM; further: 0% is about no effect
Method in brief: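 Inhibition of TSH-stimulated cAMP accumulation was quantified by homogeneous time-resolved FRET in TSHR-transfected HEK293 cells. Agonist: TSH, 4 nM final (EC80).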

[16] = Validation screen for small molecules that induce DNA re-replication in SW480 colon adenocarcinoma cells (AID 504364); settings: DNA re-replication phenotype (high-content imaging); series mostly up to 46.1 µM; further: 0% is about no effect
Method in brief: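 Image-based qHTS: compounds were incubated with SW480 cells for 48 hr, nuclei stained with Hoechst, and per-nucleus fluorescence intensity scanned to flag cells with excess DNA content.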

[17] = qHTS Assay for Modulators of Human Peripheral Myelin Protein 22 (PMP22) Expression/Activity (AID 1967; active means well fitted curve in the direction sought with a large enough effect in the signal ratio; the % refers to the signal ratio;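 further: 0% = untreated cells and 100% end not stated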); settings: Cell-based PMP22 reporter, dual-color luciferase ratio, 0% = compound-free control cells, mouse Pmp22 promoter in mouse Schwann cells; series mostly up to 115 µM
Method in brief: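 Engineered MSC80 cells, Pmp22-promoter green and EF-alpha red luciferase reporters; 24h compound treatment at 37 °C. Concentration-response fits on green, red and ratio signals, each overlap-corrected, with %Activity normalized to untreated wells.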

[18] = molecular target: Ferritin light chain (Equus caballus) (UniProt P02791); experiment: qHTS Validation Assay for Identification of Novel General Anesthetics (AID 2323); settings: horse apoferritin, anesthetic-site fluorescent probe displacement; series mostly up to 76.9 µM; further: on the % scale 0 is the no-effect control and ±100 the full control effect
Method in brief: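 Normalized fluorescence response, scaled between free 1-AMA and 1-AMA/apoferritin complex, fitted to a four-parameter Hill equation for concentration-effect values. Binding mix: 10 uM horse-spleen apoferritin, 50% saturated 1-AMA in PBS; read 380/535 nm after 10 min.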

[19] = Quantitative high throughput screen for delayed death inhibitors of the malarial parasite plastid, 48 hour incubation (AID 488752); settings: Plasmodium falciparum growth; series mostly up to 28.7 µM; further: nearly all actives have a fitted effect of over 65% in size; further: potency means the concentration at half of the fitted maximal effect
Method in brief: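 First, compound was pinned into RPMI 1640 medium containing 0.5% Albumax. Next, reporter-parasite-infected erythrocytes were added to 2% hematocrit and 0.1% parasitemia. After 48 h at 37 C under 5% CO2, luciferase detection reagent was added and luminescence read.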

[20] = NCATS anti-infectives library activity on HEK293 viability as a counter-qHTS vs the C. elegans viability qHTS (AID 1745854); settings: HEK293 viability counter-screen; series mostly up to 41.8 µM;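 further: HEK293 cells exposed to compounds for 24 hr before the viability read; on the % scale 0 is the no-effect control and ±100 the full control effect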
Method in brief: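 Counter-screen for cytotoxicity: HEK293, 24 hr, 37C, compounds up to 41.7 uM final (a dilution series, 1:5). Readout CellTiter-Glo luminescence, 10 min RT. Digitonin control, 83.3 uM final.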

Chain of Cytochrome P450 2D6 (Homo sapiens) (P10635 whole entry, looked up): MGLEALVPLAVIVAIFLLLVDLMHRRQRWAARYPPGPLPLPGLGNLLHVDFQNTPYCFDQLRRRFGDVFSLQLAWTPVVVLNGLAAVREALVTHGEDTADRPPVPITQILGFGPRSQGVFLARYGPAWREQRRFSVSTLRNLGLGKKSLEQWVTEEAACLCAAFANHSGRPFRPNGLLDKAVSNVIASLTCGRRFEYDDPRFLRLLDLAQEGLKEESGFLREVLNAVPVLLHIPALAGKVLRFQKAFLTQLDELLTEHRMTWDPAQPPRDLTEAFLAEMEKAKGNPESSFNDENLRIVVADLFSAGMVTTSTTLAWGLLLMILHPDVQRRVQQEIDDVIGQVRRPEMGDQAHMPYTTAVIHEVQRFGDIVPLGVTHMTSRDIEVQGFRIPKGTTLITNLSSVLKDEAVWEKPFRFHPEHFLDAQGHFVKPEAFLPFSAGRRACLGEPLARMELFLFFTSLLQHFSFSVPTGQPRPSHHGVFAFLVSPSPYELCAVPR
Chain of Rap guanine nucleotide exchange factor 3 (Homo sapiens) (O95398 whole entry, looked up): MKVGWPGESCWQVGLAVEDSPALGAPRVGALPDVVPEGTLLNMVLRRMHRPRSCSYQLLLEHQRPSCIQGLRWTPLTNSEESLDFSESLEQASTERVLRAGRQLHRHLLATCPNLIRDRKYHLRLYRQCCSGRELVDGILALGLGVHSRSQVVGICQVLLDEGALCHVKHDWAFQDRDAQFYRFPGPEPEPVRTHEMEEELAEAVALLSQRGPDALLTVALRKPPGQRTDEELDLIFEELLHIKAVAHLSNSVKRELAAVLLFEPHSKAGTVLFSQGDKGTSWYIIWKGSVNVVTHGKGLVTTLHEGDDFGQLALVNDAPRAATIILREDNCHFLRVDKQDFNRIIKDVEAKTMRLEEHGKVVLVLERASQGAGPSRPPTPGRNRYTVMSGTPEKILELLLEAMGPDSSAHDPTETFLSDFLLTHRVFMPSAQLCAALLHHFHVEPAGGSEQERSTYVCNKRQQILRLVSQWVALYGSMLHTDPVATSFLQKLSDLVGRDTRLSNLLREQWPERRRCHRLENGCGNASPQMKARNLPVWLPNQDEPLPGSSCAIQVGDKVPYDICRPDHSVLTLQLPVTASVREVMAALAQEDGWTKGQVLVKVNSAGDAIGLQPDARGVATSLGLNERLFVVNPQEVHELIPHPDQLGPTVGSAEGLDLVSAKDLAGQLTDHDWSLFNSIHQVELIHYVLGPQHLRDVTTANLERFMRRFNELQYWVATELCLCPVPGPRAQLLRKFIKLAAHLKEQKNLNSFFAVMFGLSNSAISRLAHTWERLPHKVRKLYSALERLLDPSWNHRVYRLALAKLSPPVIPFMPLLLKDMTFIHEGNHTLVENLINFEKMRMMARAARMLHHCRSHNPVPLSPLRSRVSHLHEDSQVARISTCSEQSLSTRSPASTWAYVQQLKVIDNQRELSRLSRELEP
Chain of Thyrotropin receptor (Homo sapiens) (P16473 whole entry, looked up): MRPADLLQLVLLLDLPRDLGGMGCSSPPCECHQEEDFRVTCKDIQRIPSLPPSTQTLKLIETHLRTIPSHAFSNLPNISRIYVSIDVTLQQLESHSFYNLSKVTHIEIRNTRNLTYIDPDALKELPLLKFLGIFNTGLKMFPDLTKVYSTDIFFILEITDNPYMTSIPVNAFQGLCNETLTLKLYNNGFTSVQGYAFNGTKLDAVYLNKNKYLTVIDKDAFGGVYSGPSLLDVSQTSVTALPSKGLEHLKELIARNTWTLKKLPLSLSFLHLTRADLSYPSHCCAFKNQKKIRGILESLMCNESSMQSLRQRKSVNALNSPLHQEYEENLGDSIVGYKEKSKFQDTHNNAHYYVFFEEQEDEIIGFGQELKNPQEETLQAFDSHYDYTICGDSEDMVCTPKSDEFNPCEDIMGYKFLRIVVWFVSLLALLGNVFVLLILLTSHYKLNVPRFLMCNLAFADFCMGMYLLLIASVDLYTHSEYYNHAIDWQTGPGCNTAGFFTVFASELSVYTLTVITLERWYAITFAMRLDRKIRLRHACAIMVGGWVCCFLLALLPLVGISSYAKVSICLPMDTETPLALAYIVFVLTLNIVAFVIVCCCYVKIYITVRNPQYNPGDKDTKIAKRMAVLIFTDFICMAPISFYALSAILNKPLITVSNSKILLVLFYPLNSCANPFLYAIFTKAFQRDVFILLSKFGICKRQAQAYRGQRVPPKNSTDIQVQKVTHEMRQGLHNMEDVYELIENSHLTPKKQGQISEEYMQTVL
Chain of Ferritin light chain (Equus caballus) (P02791 2-175 limits assumed): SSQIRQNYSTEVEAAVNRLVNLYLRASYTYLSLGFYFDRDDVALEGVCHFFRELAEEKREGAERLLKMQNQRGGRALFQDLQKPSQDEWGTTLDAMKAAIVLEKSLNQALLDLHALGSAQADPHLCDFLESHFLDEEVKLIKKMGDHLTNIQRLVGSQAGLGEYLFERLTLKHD
Chain of RecQ-like DNA helicase BLM (Homo sapiens) (P54132 whole entry, looked up): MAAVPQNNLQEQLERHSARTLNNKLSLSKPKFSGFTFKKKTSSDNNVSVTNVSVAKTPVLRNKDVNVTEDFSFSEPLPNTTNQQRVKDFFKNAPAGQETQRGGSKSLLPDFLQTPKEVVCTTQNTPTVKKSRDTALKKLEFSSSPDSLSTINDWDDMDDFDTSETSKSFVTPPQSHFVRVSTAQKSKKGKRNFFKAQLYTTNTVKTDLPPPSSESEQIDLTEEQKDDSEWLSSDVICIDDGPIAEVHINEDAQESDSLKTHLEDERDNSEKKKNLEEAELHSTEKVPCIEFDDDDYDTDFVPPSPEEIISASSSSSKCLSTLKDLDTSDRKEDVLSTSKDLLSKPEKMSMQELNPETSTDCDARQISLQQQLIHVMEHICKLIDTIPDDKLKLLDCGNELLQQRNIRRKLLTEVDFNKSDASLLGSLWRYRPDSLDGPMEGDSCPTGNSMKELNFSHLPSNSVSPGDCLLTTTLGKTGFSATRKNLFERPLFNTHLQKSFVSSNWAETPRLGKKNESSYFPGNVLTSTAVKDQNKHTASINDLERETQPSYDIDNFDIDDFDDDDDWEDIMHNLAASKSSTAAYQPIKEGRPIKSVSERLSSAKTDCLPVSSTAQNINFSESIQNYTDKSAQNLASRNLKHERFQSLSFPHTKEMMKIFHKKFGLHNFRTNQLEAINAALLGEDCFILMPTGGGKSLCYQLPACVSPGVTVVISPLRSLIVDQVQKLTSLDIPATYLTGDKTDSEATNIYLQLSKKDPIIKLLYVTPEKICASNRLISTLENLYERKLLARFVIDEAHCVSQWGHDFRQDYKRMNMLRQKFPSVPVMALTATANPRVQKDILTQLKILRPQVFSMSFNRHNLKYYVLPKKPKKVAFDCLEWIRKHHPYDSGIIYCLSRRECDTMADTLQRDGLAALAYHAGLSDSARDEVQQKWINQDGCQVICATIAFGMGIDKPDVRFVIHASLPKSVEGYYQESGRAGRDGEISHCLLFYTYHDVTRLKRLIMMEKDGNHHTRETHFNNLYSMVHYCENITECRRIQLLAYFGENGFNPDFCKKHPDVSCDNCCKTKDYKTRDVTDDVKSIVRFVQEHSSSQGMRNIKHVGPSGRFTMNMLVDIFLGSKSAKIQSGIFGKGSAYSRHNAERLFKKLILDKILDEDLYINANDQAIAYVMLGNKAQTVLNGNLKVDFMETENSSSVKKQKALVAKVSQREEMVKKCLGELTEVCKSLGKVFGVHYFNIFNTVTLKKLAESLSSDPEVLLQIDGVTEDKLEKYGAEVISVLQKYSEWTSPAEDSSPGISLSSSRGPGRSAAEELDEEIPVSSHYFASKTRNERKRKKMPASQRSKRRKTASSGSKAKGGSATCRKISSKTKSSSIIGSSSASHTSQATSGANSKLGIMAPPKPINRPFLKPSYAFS
Chain of Pyruvate kinase PKM (Homo sapiens) (P14618 whole entry, looked up): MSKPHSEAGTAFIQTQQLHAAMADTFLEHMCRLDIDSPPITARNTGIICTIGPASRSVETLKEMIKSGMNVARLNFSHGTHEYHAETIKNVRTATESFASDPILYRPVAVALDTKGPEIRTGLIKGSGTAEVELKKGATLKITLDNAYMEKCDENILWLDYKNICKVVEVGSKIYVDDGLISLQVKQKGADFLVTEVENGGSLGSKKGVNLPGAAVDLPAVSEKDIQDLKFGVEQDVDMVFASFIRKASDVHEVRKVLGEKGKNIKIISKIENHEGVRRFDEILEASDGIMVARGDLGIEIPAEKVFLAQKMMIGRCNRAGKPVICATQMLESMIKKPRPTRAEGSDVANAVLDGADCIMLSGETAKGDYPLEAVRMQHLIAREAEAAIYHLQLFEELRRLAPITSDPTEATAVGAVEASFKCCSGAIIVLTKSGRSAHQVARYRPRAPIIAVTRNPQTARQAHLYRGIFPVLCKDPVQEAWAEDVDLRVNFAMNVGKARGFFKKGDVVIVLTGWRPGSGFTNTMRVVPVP
Chain of Pyruvate kinase (Leishmania mexicana) (Q27686 2-499 E452W): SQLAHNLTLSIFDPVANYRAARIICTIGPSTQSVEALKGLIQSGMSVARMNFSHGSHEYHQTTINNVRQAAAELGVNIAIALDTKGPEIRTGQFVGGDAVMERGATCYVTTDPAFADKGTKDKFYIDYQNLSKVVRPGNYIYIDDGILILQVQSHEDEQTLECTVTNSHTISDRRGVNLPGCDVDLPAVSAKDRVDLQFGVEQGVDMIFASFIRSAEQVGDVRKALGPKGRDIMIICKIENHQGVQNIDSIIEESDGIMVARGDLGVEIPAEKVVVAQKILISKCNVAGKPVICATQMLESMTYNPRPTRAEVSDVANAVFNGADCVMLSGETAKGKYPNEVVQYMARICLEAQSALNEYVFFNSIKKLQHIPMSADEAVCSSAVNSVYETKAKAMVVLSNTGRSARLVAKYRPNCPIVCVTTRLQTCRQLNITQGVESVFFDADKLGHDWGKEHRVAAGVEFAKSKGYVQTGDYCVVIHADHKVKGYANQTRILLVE

Oc1cc2c(c(Cl)c1O)CCNC[C@H]2c1ccccc1
inactive: Potency [1] | Potency [2] | outcome [3] | outcome [4] | outcome [5]

C=CCc1ccc(OC(=O)c2ccccc2)c(OC)c1
inactive: activity change, negative = inhibition [6] -3.32% [at 30.8 µM]

CN(Cc1ccco1)c1ncnc2ccc(-c3ccc4c(c3)OCO4)cc12
inactive: outcome [6]

NC(Cc1ccc(O)c(O)c1)C(=O)O (stereo unspecified)
inactive: Potency [7]

COC(=O)c1c(C)cc(OC(=O)c2c(C)cc(O)c(C=O)c2O)c(C)c1O
inactive: Potency [7]

CCCCCC/C=C\CCCCCCCc1cccc(O)c1C(=O)O
inactive: Potency [7]

COc1c(-c2ccc(O)c(O)c2)oc2cc(O)cc(O)c2c1=O
inactive: outcome [6]

COc1ccc(-c2cc(=O)c3c(OC)c(OC)c(OC)c(OC)c3o2)cc1
inactive: activity change, negative = inhibition [6] -8.95% [at 30.8 µM]

CN1CCc2c(cc(O)c(O)c2Cl)C(c2cccc(Cl)c2)C1 (stereo unspecified)
inactive: outcome [8] | outcome [12] | outcome [13] | outcome [15] | outcome [16]
active: Potency [9] 5.01 µM | Potency [10] 5.01 µM | Potency [11] 10 µM | Potency [14] 18.5 µM

Nc1ncnc2c1ncn2[C@@H]1O[C@H](COP(=O)(O)OP(=O)(O)OP(=O)(O)OP(=O)(O)OC[C@@H]2O[C@H](n3cnc4c(N)ncnc43)[C@@H](O)[C@@H]2O)[C@H](O)[C@H]1O
inactive: outcome [17] | outcome [18] | outcome [12] | outcome [13] | Potency [14] | Potency [19] | outcome [15] | outcome [16]

C[n+]1cccc(C(=O)[O-])c1
inactive: outcome [20]

CC#C[C@]1(O)CC[C@H]2C3CCC4=CC(=O)CCC4=C3[C@@H](c3ccc(N(C)C)cc3)C[C@@]21C (stereo partly specified)
inactive: outcome [15]
active: Potency [9] 3.98 µM | Potency [10] 11.2 µM | Potency [11] 10 µM | Potency [14] 11.7 µM

Nc1ncnc2c1nc(Br)n2C1O[C@H]2COP(=O)(O)O[C@@H]2C1O (stereo partly specified)
inactive: outcome [8] | outcome [18] | outcome [12] | outcome [13] | Potency [19] | outcome [15] | outcome [16]
active: Potency [10] 12.6 µM

C[C@@H](Oc1ccc(Oc2cnc3ccc(Cl)cc3n2)cc1)C(=O)O
inactive: outcome [8] | Potency [11] | outcome [12] | Potency [14] | Potency [19] | outcome [15]

COc1ccc(-c2cc(=O)c3c(OC)c(OC)c(OC)c(OC)c3o2)cc1OC
inactive: outcome [20]

COc1cc2c3cc1Oc1c(OC)c(OC)cc4c1[C@@H](Cc1ccc(O)c(c1)Oc1ccc(cc1)C[C@@H]3N(C)CC2)N(C)CC4
inactive: outcome [20]

CC(C)=CCC/C(C)=C/CC/C(C)=C/CC/C(C)=C/CC/C(C)=C/CC/C(C)=C/CC/C(C)=C/CC/C(C)=C/CC/C(C)=C/CO
inactive: outcome [20]

CNC(=O)[C@H]1O[C@@H](n2cnc3c(N)ncnc32)[C@H](O)[C@H]1O
inactive: outcome [8] | Potency [9] | Potency [10] | Potency [11] | outcome [17] | outcome [18] | outcome [13] | Potency [14] | Potency [19] | outcome [15] | outcome [16]

COc1ccc(/C=C/C(=O)O)cc1OC
inactive: outcome [20]

CCCC1O[C@@H]2C[C@H]3[C@@H]4CCC5=CC(=O)C=C[C@]5(C)C4[C@@H](O)C[C@]3(C)[C@]2(C(=O)CO)O1 (stereo partly specified)
inactive: outcome [8] | outcome [18] | outcome [13] | outcome [16]
active: Potency [9] 2.24 µM | Potency [10] 3.16 µM | Potency [11] 11.2 µM | Potency [14] 2.94 µM | Potency [19] 10.4 µM

COc1ccc2c(c1OC)C(=O)OC2C1c2c(cc3c(c2OC)OCO3)CCN1C (stereo unspecified)
inactive: outcome [8] | outcome [18] | outcome [13] | outcome [15]

NC(=NCc1ccc(Cl)c(Cl)c1)NC(=O)c1nc(Cl)c(N)nc1N
active: Potency [9] 0.562 µM | Potency [10] 0.891 µM | Potency [11] 0.398 µM | Potency [14] 0.586 µM | Potency [19] 0.37 µM
inactive: Potency [1] | Potency [2] | outcome [3] | outcome [4] | outcome [5] | outcome [18] | outcome [12] | outcome [15]

CN(C)CCCO[C@H]1C([C@H](O)CO)O[C@@H]2OC(C)(C)O[C@@H]21 (stereo partly specified)
inactive: outcome [8] | Potency [9] | Potency [10] | Potency [11] | outcome [17] | outcome [18] | outcome [12] | outcome [13] | Potency [14] | Potency [19] | outcome [16]

— PubChem BioAssay (NCATS)
